Measured values taken from PubChem BioAssay (NCATS).
Records with an inconclusive call do not appear. Active and inactive are the calls of the source. The call rests on the fitted dose curve; in most records, active means well fitted curve in the direction sought with a large enough effect; inconclusive means small, poorly fitted or top-dose-only effect, or another doubt; inactive means no such curve, though single readings can be large; an effect the other way counts as inactive or inconclusive.

Columns and labels:
[1] = qHTS of pediatric cancer cell lines to identify multiple opportunities for drug repurposing: Confirmatory screen for BT-37 cells (AID 1347117);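 further: viability measured after 48 h of compound exposure; nearly all actives have a fitted effect of over 55% in size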
Outline: (§1)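 Viability after 48 h compound treatment at 37C, 500-1,000 cells/well, read as ATP luminescence with CellTiter-Glo. Primary screens used 11-point (MIPE, 0.78 nM-46 µM) or 8-point (NPC, 0.59 nM-46 µM) final concentrations; follow-up screens used 11-point dilutions.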

[2] = qHTS of pediatric cancer cell lines to identify multiple opportunities for drug repurposing: Confirmatory screen for TC32 cells (AID 1347118);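 further: cells exposed to compound for 48 h before the read; nearly all actives have a fitted effect of over 65% in size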
Outline: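 Measured quantity: luminescence from CellTiter-Glo, reflecting metabolically active TC32 cells following 48 h of compound. Curves came straight from multi-point titrations, with 8 or 11 points in primary and 11 in confirmatory screening.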

[3] = qHTS of pediatric cancer cell lines to identify multiple opportunities for drug repurposing: Confirmatory screen for MG 63 (6-TG R) cells (AID 1347119); further: nearly all actives have a fitted effect of over 55% in size
Outline: as §1

[4] = qHTS of pediatric cancer cell lines to identify multiple opportunities for drug repurposing: Confirmatory screen for control Hh wild type fibroblast cells (AID 1347121); further: nearly all actives have a fitted effect of over 70% in size
Outline: as §1

[5] = qHTS of pediatric cancer cell lines to identify multiple opportunities for drug repurposing: Confirmatory screen for U-2 OS cells (AID 1347122); further: nearly all actives have a fitted effect of over 65% in size
Outline: as §1

[6] = qHTS of pediatric cancer cell lines to identify multiple opportunities for drug repurposing: Confirmatory screen for RD cells (AID 1347124);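 further: cells exposed to compound for 48 h before viability readout; nearly all actives have a fitted effect of over 65% in size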
Outline: as §1

[7] = qHTS of pediatric cancer cell lines to identify multiple opportunities for drug repurposing: Confirmatory screen for Saos-2 cells (AID 1347127); further: nearly all actives have a fitted effect of over 60% in size
Outline: as §1

[8] = qHTS of pediatric cancer cell lines to identify multiple opportunities for drug repurposing: Confirmatory screen for Rh41 cells (AID 1347123);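 further: 48 h compound exposure; nearly all actives have a fitted effect of over 60% in size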
Outline: as §1

[9] = qHTS of pediatric cancer cell lines to identify multiple opportunities for drug repurposing: Confirmatory screen for Rh30 cells (AID 1347126); further: nearly all actives have a fitted effect of over 55% in size
Outline: as §1

[10] = qHTS of pediatric cancer cell lines to identify multiple opportunities for drug repurposing: Confirmatory screen for Rh18 cells (AID 1347125); further: nearly all actives have a fitted effect of over 55% in size
Outline: as §1
Potency means the concentration at half of the fitted maximal effect.

Structure (SMILES) | Potency [1] | Potency [2] | Potency [3] | Potency [4] | Potency [5] | Potency [6] | Potency [7] | Potency [8] | Potency [9] | Potency [10]
CC1(C)CCC(c2ccc(Cl)cc2)=C(CN2CCN(c3ccc(C(=O)NS(=O)(=O)c4ccc(N[C@H](CCN5CCOCC5)CSc5ccccc5)c(S(=O)(=O)C(F)(F)F)c4)cc3)CC2)C1 | inactive | inactive | inactive | inactive | inactive | inactive | inactive | – | – | –
Cc1ccc(C(N)=O)cc1Nc1nccc(-c2cn(C(C)C)c3cnccc23)n1 | 6760 nM (active) | 7590 nM (active) | inactive | inactive | 15100 nM (active) | – | 21400 nM (active) | 13500 nM (active) | – | –
CC1(C)OC2=C(C(=O)c3ccccc3C2=O)[C@H](NCc2ccccc2)[C@H]1O | 5220 nM (active) | 4140 nM (active) | 16500 nM (active) | 13100 nM (active) | 1850 nM (active) | 8270 nM (active) | 8270 nM (active) | 2930 nM (active) | – | –
O=C(O)c1ccc2cc(-c3ccc(O)c(C45CC6CC(CC(C6)C4)C5)c3)ccc2c1 | 1470 nM (active) | 585 nM (active) | 585 nM (active) | inactive | – | – | 1310 nM (active) | 3290 nM (active) | 104 nM (active) | –
NC(=O)Nc1cc(-c2cccc(F)c2)sc1C(=O)N[C@H]1CCCNC1 | 827 nM (active) | 737 nM (active) | 1040 nM (active) | 20800 nM (active) | 1170 nM (active) | – | 1650 nM (active) | – | – | –
COc1cccc(Nc2c(C(N)=O)cnc3c(C)cc(S(=O)(=O)c4cccc(C(=O)N(C)C)c4)cc23)c1 | inactive | 512 nM (active) | inactive | inactive | inactive | – | inactive | – | – | –
COc1cc2c(Oc3ccc(NC(=O)C4(C(=O)Nc5ccc(F)cc5)CC4)cc3F)ccnc2cc1OCCCN1CCOCC1 | 10400 nM (active) | 1850 nM (active) | 7370 nM (active) | 20800 nM (active) | 8270 nM (active) | 10400 nM (active) | 4140 nM (active) | – | – | –
CNC(=O)c1ccccc1Nc1nc(Nc2ccc(N3CCOCC3)cc2OC)ncc1Cl | 13100 nM (active) | 827 nM (active) | 261 nM (active) | inactive | 13100 nM (active) | 827 nM (active) | 1470 nM (active) | 928 nM (active) | inactive | –
CC1(C)O[C@@H]2C[C@@H]3[C@H]4C[C@@H](F)C5=CC(=O)C=C[C@]5(C)[C@@]4(F)[C@@H](O)C[C@]3(C)[C@]2(C(=O)CO)O1 | 82.7 nM (active) | 369 nM (active) | 2610 nM (active) | inactive | 1310 nM (active) | 8270 nM (active) | 117 nM (active) | 585 nM (active) | inactive | inactive
CC[C@@H]1C(=O)N(C)c2cnc(Nc3ccc(C(=O)NC4CCN(C)CC4)cc3OC)nc2N1C1CCCC1 | 131 nM (active) | 52.2 nM (active) | 92.8 nM (active) | 18500 nM (active) | – | 46.5 nM (active) | 36.9 nM (active) | – | – | –
CC[C@H]1CN2CCc3cc(OC)c(OC)cc3[C@H]2C[C@@H]1C[C@@H]1NCCc2cc(OC)c(OC)cc21 | 293 nM (active) | 233 nM (active) | 827 nM (active) | inactive | 928 nM (active) | 369 nM (active) | 928 nM (active) | – | 5850 nM (active) | –
Cc1c(C)n(Cc2ccc(-c3ccccc3C(=O)O)cc2)c2ccc(C(=O)N[C@@H](C)c3ccc([N+](=O)[O-])cc3)cc12 | inactive | inactive | inactive | inactive | inactive | inactive | inactive | – | inactive | inactive
Cc1cc(Nc2ncnc3ccc(-c4ccc(CNCCS(C)(=O)=O)o4)cc23)ccc1Oc1ccn2ncnc2c1 | 16500 nM (active) | 18500 nM (active) | inactive | inactive | – | – | – | 2330 nM (active) | – | –
COC(=O)[C@]12CCC(C)(C)C[C@@H]1[C@@H]1C(=O)C=C3[C@@]4(C)C=C(C#N)C(=O)C(C)(C)[C@@H]4CC[C@@]3(C)[C@]1(C)CC2 | 3690 nM (active) | 3290 nM (active) | 4650 nM (active) | 7370 nM (active) | 2080 nM (active) | 1650 nM (active) | 3690 nM (active) | 2330 nM (active) | 3290 nM (active) | –
CC(C)c1cnn2c(NCc3ccccc3)cc(N[C@@H](CO)[C@H](O)CO)nc12 | 369 nM (active) | 522 nM (active) | 827 nM (active) | inactive | 465 nM (active) | 737 nM (active) | 585 nM (active) | 737 nM (active) | – | –
CC1=C(CO)C(=O)O[C@@H]([C@@H](C)[C@H]2CC[C@H]3[C@@H]4C[C@H]5O[C@]56[C@@H](O)C=CC(=O)[C@]6(C)[C@@H]4CC[C@]23C)C1 | inactive | inactive | inactive | inactive | inactive | – | inactive | inactive | – | –

Structure (SMILES) | Potency [1] | Potency [2] | Potency [3] | Potency [4] | Potency [5] | Potency [6] | Potency [7] | Potency [8] | Potency [9] | Potency [10]
Cc1cnc(Nc2ccc(F)cc2Cl)nc1-c1c[nH]c(C(=O)N[C@H](CO)c2cccc(Cl)c2)c1 | inactive | inactive | inactive | inactive | 6570 nM (active) | – | inactive | – | – | inactive
Cc1ccc(NC(=O)C2(c3ccc4c(c3)OC(F)(F)O4)CC2)nc1-c1cccc(C(=O)O)c1 | inactive | inactive | inactive | inactive | 9270 nM (active) | 10400 nM (active) | inactive | – | 9270 nM (active) | –
CNC(=O)c1ccc(N2C(=S)N(c3cnc(C#N)c(C(F)(F)F)c3)C(=O)C23CCC3)cc1F | inactive | inactive | inactive | inactive | inactive | inactive | inactive | inactive | inactive | –
C#Cc1cccc(Nc2ncnc3cc(OC)c(OCCCCCCC(=O)NO)cc23)c1 | 759 nM (active) | 676 nM (active) | 851 nM (active) | 10700 nM (active) | 1350 nM (active) | 1200 nM (active) | 1350 nM (active) | 1070 nM (active) | 2140 nM (active) | 1910 nM (active)
Cc1cc(C(=O)N2CCN(c3cccc(Cl)c3)CC2)n(-c2ccccc2)n1 | 5220 nM (active) | 2610 nM (active) | 1650 nM (active) | inactive | 3290 nM (active) | – | – | – | – | –
C[C@@]12O[C@@H](C[C@]1(O)CO)n1c3ccccc3c3c4c(c5c6ccccc6n2c5c31)CNC4=O | 2930 nM (active) | 657 nM (active) | 1470 nM (active) | 18500 nM (active) | 737 nM (active) | – | 1310 nM (active) | 8270 nM (active) | 2330 nM (active) | –
C=CC(=O)Nc1cc2c(Nc3ccc(F)c(Cl)c3)ncnc2cc1C#CC(C)(C)N1CCN(C)CC1 | 3020 nM (active) | 3020 nM (active) | 4270 nM (active) | 19100 nM (active) | 4790 nM (active) | 6030 nM (active) | 4270 nM (active) | – | 3800 nM (active) | 6030 nM (active)
CCN1CCN(Cc2ccc(-c3cc4c(N[C@H](C)c5ccccc5)ncnc4[nH]3)cc2)CC1 | 2690 nM (active) | 759 nM (active) | 13500 nM (active) | 42700 nM (active) | 12000 nM (active) | 21400 nM (active) | 4270 nM (active) | – | 15100 nM (active) | 33900 nM (active)
COc1ccc(C=Cc2cc(OC)c(OC)c(OC)c2)cc1O | 14.7 nM (active) | 13.1 nM (active) | 10.4 nM (active) | inactive | 26.1 nM (active) | 11.7 nM (active) | 10.4 nM (active) | 10.4 nM (active) | inactive | inactive
CCC1=C[C@@H]2CN(C1)Cc1c([nH]c3ccccc13)[C@@](C(=O)OC)(c1cc3c(cc1OC)N(C)[C@@H]1[C@@](O)(C(=O)OC)[C@H](OC(C)=O)[C@]4(CC)C=CCN5CC[C@]31[C@@H]54)C2 | 7370 nM (active) | 6570 nM (active) | 13100 nM (active) | inactive | 7370 nM (active) | 369 nM (active) | 7370 nM (active) | 369 nM (active) | 23300 nM (active) | –
COC(=O)Nc1nc2ccc(C(=O)c3ccc(F)cc3)cc2[nH]1 | 2610 nM (active) | 1170 nM (active) | 1470 nM (active) | inactive | – | 2930 nM (active) | 1850 nM (active) | – | inactive | –
Nc1ccccc1NC(=O)c1ccc(CNc2nccc(-c3cccnc3)n2)cc1 | inactive | inactive | inactive | inactive | 414 nM (active) | 1650 nM (active) | – | – | 1650 nM (active) | 1170 nM (active)
CCNC(=O)Nc1ccc2ncc(Nc3ccc(C)cc3)nc2n1 | inactive | inactive | inactive | inactive | inactive | inactive | inactive | – | inactive | inactive
COCCn1c2c([n+](Cc3cnccn3)c1C)C(=O)c1ccccc1C2=O | 82.7 nM (active) | 18.5 nM (active) | 73.7 nM (active) | 261 nM (active) | 14.7 nM (active) | 26.1 nM (active) | 7.4 nM (active) | 18.5 nM (active) | inactive | –
Cc1c(NC(=O)OC[C@@H]2COCCN2)cn2ncnc(Nc3ccc4c(cnn4Cc4cccc(F)c4)c3)c12 | 18500 nM (active) | 26100 nM (active) | inactive | inactive | 20800 nM (active) | inactive | inactive | – | – | –
